Shown are actives, neighbours in structure and some others; about 0.74% of the full set was active somewhere.
Keap1-Nrf2 PPI: Keap1-Nrf2 (human) interaction inhibition. Keap1 Kelch-Nrf2 peptide fluorescence polarization, 1536-well. inhibition, % at 9.4 µM. Q14145. 0.15% of 340,000 active; in the data active means inhibition above about 12%; inconclusive means no clear call, values can overlap the other calls; inactive means below about 7.3%;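 further: human Keap1 Kelch domain with fluorescein labeled Nrf2 9mer peptide probe; higher means more block of Keap1 binding to Nrf2 peptide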
Target sequence (Q14145 whole entry, looked up, the tested form may be a part): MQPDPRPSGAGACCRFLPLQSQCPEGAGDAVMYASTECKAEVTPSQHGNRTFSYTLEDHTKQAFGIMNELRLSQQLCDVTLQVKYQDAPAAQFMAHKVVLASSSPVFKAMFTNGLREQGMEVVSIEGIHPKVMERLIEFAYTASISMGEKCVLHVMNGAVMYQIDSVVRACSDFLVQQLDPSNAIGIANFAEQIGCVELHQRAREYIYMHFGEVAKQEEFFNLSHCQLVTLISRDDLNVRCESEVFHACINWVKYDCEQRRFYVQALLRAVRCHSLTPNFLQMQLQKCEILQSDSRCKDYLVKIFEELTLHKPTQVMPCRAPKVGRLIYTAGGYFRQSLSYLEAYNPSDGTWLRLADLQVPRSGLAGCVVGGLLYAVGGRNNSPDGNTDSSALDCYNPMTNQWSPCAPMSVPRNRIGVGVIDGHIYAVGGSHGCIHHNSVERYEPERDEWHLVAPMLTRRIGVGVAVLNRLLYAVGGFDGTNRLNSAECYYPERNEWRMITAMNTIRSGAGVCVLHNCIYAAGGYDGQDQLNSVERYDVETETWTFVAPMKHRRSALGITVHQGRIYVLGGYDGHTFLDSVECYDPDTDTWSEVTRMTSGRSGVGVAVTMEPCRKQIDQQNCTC
LANA DNA inh: blocks KSHV LANA C-terminal domain binding to DNA | 0.078% of 340,000 active | inhibition, % at 9 µM | MBP-C-LANA/FAM-LBS DNA binding, fluorescence polarization;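 active means highest replicate inhibition at or above 60% at 9 µM, even if other replicates fall short; inactive means all replicates below 60% inhibition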
Cardiac RTF inh: cardiac RTF calcium desensitization; P19429+P45379; IANBD-labeled cardiac RTF, Ca2+ fluorescence; inhibition, % at 7.15 µM; 0.12% of 340,000 active; AID 493244;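 active means inhibition above the mean inhibition of all tested compounds plus 3 SD, cut at about 17% in these data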;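 further: assay run at fixed EC70 calcium of 1.6 mM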
RTF Ca sens act: increases calcium sensitivity of human cardiac regulated thin filaments; activation, % at 7.2 µM; 0.24% of 340,000 active; IANBD-labeled TnC RTF fluorescence at EC20 calcium; 0% EC20 calcium, 100% full calcium; AID 493008; P19429+P45379;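 active means activation above the mean over all tested compounds plus 3 SD, cut at about 30% in these data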;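 further: rise in fluorescence read as greater calcium sensitivity of cardiac thin filaments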
E coli Lon inh: E. coli protease La inhibition; P0A9M0; purified E. coli Lon protease, fluorescence polarization; inhibition, % at 7.94 µM; 0.42% of 360,000 active; in the data active means inhibition above about 13%, passing the limit was not always enough
Large screens that a line does not name were inactive.

COc1ccc(OC)c(-c2c[n+](=O)c3c(n2[O-])CCCC3)c1	none
COc1ccc(/C=C2\SC(=O)N(CCC(=O)N3CCN(C)CC3)C2=O)cc1	RTF Ca sens act 54
C[C@@H]1Cn2cnc(C(=O)N[C@@H](C)c3ccccc3)c2C(=O)N1	none (no result: Keap1-Nrf2 PPI, LANA DNA inh, Cardiac RTF inh, RTF Ca sens act)
Cc1ccc(S(=O)(=O)N(C)c2ccccc2)cc1	none
CC1=C(C(=O)N2CCOCC2)CC(CC(=O)NCc2ccco2)C(=O)N1Cc1ccc(C(C)(C)C)cc1 (configuration not stated)	none (no result: Keap1-Nrf2 PPI, LANA DNA inh, Cardiac RTF inh, RTF Ca sens act)
Cc1ccc(-c2nnn(CC(=O)N(CC3CCCO3)C(C(=O)NC3CCCCC3)c3ccc(F)cc3)n2)o1 (configuration not stated)	none
Nc1nc(C(F)(F)F)cc(=O)[nH]1	LANA DNA inh 64.8
Cc1ccc(/C=C/c2ccc(N(C)C)cc2)[n+](C)c1	RTF Ca sens act 39.0
CCOC(=O)c1c(-c2ccccc2)csc1NC(=O)/C(C#N)=C/c1ccc(O)c(OC)c1	RTF Ca sens act 47.2
O=C(COc1cccnc1[N+](=O)[O-])Nc1c(Cl)cccc1Cl	none
COc1ccc(C2=CC3=C(Br)C(=O)C(C)(O)C(=O)C3=CO2)cc1 (configuration not stated)	none
CC(C)CC1C(=O)N(Cc2cn(CCC3OCCCO3)nn2)CCS(=O)(=O)N1Cc1ccc(-c2ccc(Cl)c(Cl)c2)cc1 (configuration not stated)	none (no result: Keap1-Nrf2 PPI, LANA DNA inh, Cardiac RTF inh, RTF Ca sens act)
O=C(O)c1ccccc1-c1ccc(/C=c2\sc3nc4cc(Br)cnc4n3c2=O)o1	LANA DNA inh 74, Cardiac RTF inh 55
O=C1C(=Cc2ccc(Br)o2)C(=O)c2ccccc21	Keap1-Nrf2 PPI inconclusive, LANA DNA inh 106, Cardiac RTF inh 33
C[n+]1cc(C(=O)N2CCCCC2)ccc1/C=C/c1c[nH]c2ccccc12	RTF Ca sens act 143
O=C1/C(=C/c2ccccc2)CCCc2ccccc21	none
N#CC1=C(N)C(C#N)(C#N)[C@H](c2ccoc2)[C@H]2CN(Cc3ccccc3)CC=C12	RTF Ca sens act 31.1
CCOC(=O)c1nn(-c2ccccc2)c(=O)c2c(N)scc12	none
Oc1c(N=Nc2ccc(F)cc2)ccc2ccccc12	none
COc1cccc(-c2cnc3c(NC=O)cc(-c4ccncc4)cn23)c1	none (no result: Keap1-Nrf2 PPI, LANA DNA inh, Cardiac RTF inh, RTF Ca sens act)
CN(C)c1ccc(/C=C2\CCC/C(=C\c3ccccc3)C2=O)cc1	RTF Ca sens act 84.3
N=c1oc2c3c4c(cc2cc1C(=O)Nc1ccccc1)CCCN4CCC3	RTF Ca sens act active
O=C(Nc1cccs1)Nc1nnc([C@@H]2C[C@H](O)[C@@H](CO)O2)s1	none (no result: Keap1-Nrf2 PPI, LANA DNA inh, Cardiac RTF inh, RTF Ca sens act)
O=C(C1=NN(c2ccccc2)C2C(=O)N(c3cccc(Cl)c3)C(=O)C12)c1ccccc1 (configuration not stated)	Keap1-Nrf2 PPI inconclusive, LANA DNA inh 61, RTF Ca sens act 47
COc1ccc(N=Cc2cc3c(cc2O)OC(N)=C(C#N)C3c2ccccc2)cc1 (configuration not stated)	RTF Ca sens act 71.3
N=NC(=O)c1ccccc1Nc1c(O)[nH]c2ccccc12	none
O=C(Nc1cccnc1)C1Cc2c(-c3ccco3)ccnc2O1 (configuration not stated)	none (no result: Keap1-Nrf2 PPI, LANA DNA inh, Cardiac RTF inh, RTF Ca sens act)
O=C(C1=NN(c2ccccc2)C2C(=O)N(c3ccc(Cl)cc3)C(=O)C12)c1ccccc1 (configuration not stated)	RTF Ca sens act 38
C/C(=N/NC(=O)c1cc(O)c(O)c(O)c1)c1ccc([N+](=O)[O-])cc1	LANA DNA inh 76
Cc1noc(C)c1-c1nc(CSc2ccccc2)no1	LANA DNA inh 91
O=C(NS(=O)(=O)c1ccc2ccc(S(=O)(=O)NCCSc3ccccc3)cc2c1)c1cccc2ccccc12	none (no result: Keap1-Nrf2 PPI, LANA DNA inh, Cardiac RTF inh, RTF Ca sens act)
Cc1[nH]c2ccccc2c1/C=C/c1cc[n+](C)cc1	RTF Ca sens act 94.8
CC(=O)Nc1sc(/C(C#N)=C\c2cccc(Cl)c2)nc1-c1ccc(C)cc1	RTF Ca sens act 43.0
C[C@@H]1CN([C@H](C)CO)S(=O)(=O)c2ccc(C3=CCCCC3)cc2O[C@H]1CN(C)C(=O)Cc1cccnc1	none (no result: Keap1-Nrf2 PPI, LANA DNA inh, Cardiac RTF inh, RTF Ca sens act)
Cc1cc(C2C(C#N)=C(N)SC(N)=C2C#N)c(C)s1	RTF Ca sens act 41
CC(C)C[C@H]1CN(CCCC[C@H]2CNC(=O)C(=O)N2CCc2ccc(O)cc2)C(=O)C(=O)N1CCc1ccccc1	none (no result: Keap1-Nrf2 PPI, LANA DNA inh, Cardiac RTF inh, RTF Ca sens act)
Cc1c(N2CCCCC2)[nH]c2ccccc12	none (no result: Keap1-Nrf2 PPI, LANA DNA inh, Cardiac RTF inh, RTF Ca sens act)
CC1(C)CC(=O)C2=C(C1)OC(N)=C(C#N)C21CCN(Cc2ccccc2)CC1	RTF Ca sens act 31.7
CCN(CC)CCCOc1nc(C)nc2c1oc1ccccc12	Cardiac RTF inh 36
COc1ccc(C(=O)N2CCC2(C)C(=O)O)cc1C(F)(F)F (configuration not stated)	none (no result: Keap1-Nrf2 PPI, LANA DNA inh, Cardiac RTF inh, RTF Ca sens act)
CC(C)(C)C(=O)/C=c1\s/c(=C\c2ccc(-c3ccc([N+](=O)[O-])cc3)o2)c(=O)n1CC(=O)NC(N)=O	RTF Ca sens act 53.7
Nc1ccc(S(N)(=O)=O)cc1N	RTF Ca sens act 29.7
NC(=O)c1ccc(NC(=O)C2COc3ccccc3O2)cc1 (configuration not stated)	Keap1-Nrf2 PPI 69 (no result: LANA DNA inh)
O=C(CC[C@H]1O[C@@H](n2ccc(=O)[nH]c2=O)[C@H](O)[C@@H]1O)N[C@@H](Cc1ccccc1)C(=O)NCC1CCCO1 (some centres not stated)	none (no result: Keap1-Nrf2 PPI, LANA DNA inh, Cardiac RTF inh, RTF Ca sens act)
CCCN1CCc2c(sc(NC(=S)NC(=O)c3ccccc3)c2C#N)C1	RTF Ca sens act 31
O=C1C=CC(=O)c2c(O)c(CO)c(CO)c(O)c21	Cardiac RTF inh 35.8
O=C1S/C(=C\c2ccc(N3CCOCC3)o2)C(=O)N1Cc1c(F)cccc1Cl	RTF Ca sens act 100
CCCCC1=CC2=C(c3ccco3)C(=O)C(C)(OC(=O)c3ccc(OC)cc3)C(=O)C2=CN1Cc1ccccc1 (configuration not stated)	none
O=C(O)CN1C(=O)/C(=C/c2ccc(SCc3ccccc3)o2)SC1=S	RTF Ca sens act 35.2
CC(O)(c1cccc(F)c1)c1nc(-c2ccc3ccccc3c2)cs1 (configuration not stated)	none (no result: Keap1-Nrf2 PPI, LANA DNA inh, Cardiac RTF inh, RTF Ca sens act)
O=C(Cc1ccccc1F)Nc1ccccc1-c1ccccc1	none
CC(C)(C)Cc1c(-c2cccc(Cl)c2)nc2ccc(Br)cn12	none (no result: Keap1-Nrf2 PPI, LANA DNA inh, Cardiac RTF inh, RTF Ca sens act)
CCCN1CC=C2C(C#N)=C(N)C(C#N)(C#N)C(c3cccc(OC)c3OC)C2C1 (configuration not stated)	RTF Ca sens act 52.5
CCCNc1c(F)c(F)c2c(C)c3ccccc3nc2c1F	RTF Ca sens act 36, E coli Lon inh 60
O=c1c(CO)cc(CO)cc(CO)c1O	none
CC(CCC(C)C(C)(C)C)[C@@H]1CC[C@H]2C3C[C@H](OS(O)(=S)=S)[C@H]4C[C@H](OS(O)(=S)=S)[C@@H](OS(O)(=S)=S)C[C@]4(C)[C@H]3CC[C@]12C (some centres not stated) (tested in a mixture with another compound)	Keap1-Nrf2 PPI 84, LANA DNA inh 123, Cardiac RTF inh 56, E coli Lon inh 36
Clc1ccccc1Nc1nc(NCC2CC2)nc2ccsc12	none (no result: Keap1-Nrf2 PPI, LANA DNA inh, Cardiac RTF inh, RTF Ca sens act)
O=C1C=CC(=O)N1CCCCCCCCCCN1C(=O)C=CC1=O	none
CC(C)n1cc(/C=C/c2cc[n+](C)cc2)c2ccccc21	RTF Ca sens act 344.5
C[C@@H]1CCCCO[C@H](CN(C)Cc2ccc3c(c2)OCO3)[C@@H](C)CN([C@H](C)CO)C(=O)c2cc(NC(=O)c3ccccc3)ccc2O1	none (no result: Keap1-Nrf2 PPI, LANA DNA inh, Cardiac RTF inh, RTF Ca sens act)
O=C(CCCN1C(=O)/C(=C/c2ccco2)SC1=S)Nc1ccccc1C(=O)O	LANA DNA inh 65.5

Screening results as filed in PubChem BioAssay.
